Measurements published in PubChem BioAssay (Tox21).
Several values for one entry are separate records, joined by “and”; a condition that tells them apart may be missing. Equal values may be shown once. Results filed as inconclusive are left out. Where a structure was tested more than once in an assay, its records may differ in their call. Activity calls are given as the source filed them. Unless noted, the call rests on the fitted dose curve; in most records, active means well fitted curve in the direction sought with a large enough effect in the repeat runs; inconclusive means weak or mixed curves; inactive means no such curve, though single readings can be large; an effect the other way counts as inactive or inconclusive.

What was measured:
[1] = molecular target: Acetylcholinesterase (Homo sapiens) (UniProt P22303); experiment: Acetylcholinesterase (AChE) small molecule antagonists: enzyme-based qHTS assay (AID 1347397; calls by dose curve; further: nearly all actives have a fitted effect of over 55% in size; further: potency means the concentration at half of the fitted maximal effect); settings: Potency: AChE enzyme activity inhibition; outcome: AChE enzyme activity inhibition
Sequence of Acetylcholinesterase (Homo sapiens) (P22303 whole entry, looked up): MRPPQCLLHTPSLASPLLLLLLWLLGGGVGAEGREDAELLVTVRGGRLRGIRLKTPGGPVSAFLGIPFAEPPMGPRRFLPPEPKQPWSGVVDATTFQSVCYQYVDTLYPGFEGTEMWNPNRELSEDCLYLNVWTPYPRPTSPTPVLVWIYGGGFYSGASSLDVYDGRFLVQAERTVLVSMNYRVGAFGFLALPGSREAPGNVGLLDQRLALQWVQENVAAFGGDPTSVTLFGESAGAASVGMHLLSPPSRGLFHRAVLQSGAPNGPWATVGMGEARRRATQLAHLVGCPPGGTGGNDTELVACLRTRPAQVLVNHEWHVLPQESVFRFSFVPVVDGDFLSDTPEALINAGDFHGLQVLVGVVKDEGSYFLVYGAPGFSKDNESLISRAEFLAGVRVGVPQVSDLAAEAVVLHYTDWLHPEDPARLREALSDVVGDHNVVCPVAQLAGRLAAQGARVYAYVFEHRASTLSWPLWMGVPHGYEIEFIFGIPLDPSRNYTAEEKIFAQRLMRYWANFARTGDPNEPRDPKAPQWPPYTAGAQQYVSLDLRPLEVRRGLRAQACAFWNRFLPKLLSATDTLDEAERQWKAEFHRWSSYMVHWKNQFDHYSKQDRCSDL
Procedure, shortened: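 Colorimetric DTNB read-out of thiocholine released from acetylthiocholine by recombinant human AChE (50 mU/mL as dispensed). Compounds were preincubated 30 min at RT before substrate/DTNB addition, with a 10 min RT reaction.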

[2] = molecular target: Acetylcholinesterase (Homo sapiens) (UniProt P22303); experiment: Acetylcholinesterase (AChE) small molecule antagonists: fluorescence cell-based qHTS assay (AID 1347398; calls by dose curve; further: nearly all actives have a fitted effect of over 50% in size; further: potency means the concentration at half of the fitted maximal effect); settings: Potency: AChE activity; outcome: AChE activity
Procedure, shortened: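 SH-SY5Y, 2,000 cells/well, attached overnight; cmpd 30 min 37 C; acetylthiocholine/Thiolite Green cocktail 40 min RT; fluorescence Ex/Em 490/520 nm.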

[3] = molecular target: Acetylcholinesterase (Homo sapiens) (UniProt P22303); experiment: Acetylcholinesterase (AChE) small molecule antagonists: enzyme-based qHTS assay with human liver microsomes (AID 1347399; calls by dose curve; further: nearly all actives have a fitted effect of over 60% in size; further: potency means the concentration at half of the fitted maximal effect); settings: Potency: qHTS inhibition; outcome: qHTS inhibition
Procedure, shortened: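 Recombinant human AChE (50 mU/mL in the enzyme mix) and human liver microsomes (0.25 mg/mL final) were preincubated with compound and NADPH (0.25 mg/mL final) for 30 min at 37 C. Acetylthiocholine/DTNB was then added; thiocholine was read colorimetrically after 10 min at room temperature.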

[4] = molecular target: Cytochrome P450 2D6 (Homo sapiens) (UniProt P10635); experiment: Cytochrome P450 Family 2 Subfamily D Member 6 (CYP2D6) small molecule antagonists: luciferase reporter qHTS assay (AID 1671196); further: nearly all actives have a fitted effect of over 50% in size; further: potency means the concentration at half of the fitted maximal effect
Sequence of Cytochrome P450 2D6 (Homo sapiens) (P10635 whole entry, looked up): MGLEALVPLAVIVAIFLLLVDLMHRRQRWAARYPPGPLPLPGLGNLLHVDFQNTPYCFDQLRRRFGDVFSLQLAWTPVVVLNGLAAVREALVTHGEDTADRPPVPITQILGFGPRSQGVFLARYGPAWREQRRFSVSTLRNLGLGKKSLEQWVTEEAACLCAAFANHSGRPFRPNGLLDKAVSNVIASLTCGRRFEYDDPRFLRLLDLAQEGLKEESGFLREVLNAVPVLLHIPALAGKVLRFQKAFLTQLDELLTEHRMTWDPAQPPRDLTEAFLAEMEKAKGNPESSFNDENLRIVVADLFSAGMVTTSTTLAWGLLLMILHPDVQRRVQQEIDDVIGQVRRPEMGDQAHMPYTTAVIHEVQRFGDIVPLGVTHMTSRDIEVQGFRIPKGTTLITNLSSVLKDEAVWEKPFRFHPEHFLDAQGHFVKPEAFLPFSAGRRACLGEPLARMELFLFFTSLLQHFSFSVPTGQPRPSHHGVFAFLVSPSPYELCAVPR
Procedure, shortened: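 Test chemicals meet CYP2D6 plus proluciferin substrate (10 min, RT); NADPH regenerating solution then drives turnover for 1 h. Detection reagent halts the reaction; luminescence measured after 20 min.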

[5] = molecular target: Cytochrome P450 2C19 (Homo sapiens) (UniProt P33261); experiment: Cytochrome P450 Family 2 Subfamily C Member 19 (CYP2C19) small molecule antagonists: luciferase reporter qHTS assay (AID 1671197); further: nearly all actives have a fitted effect of over 65% in size; further: potency means the concentration at half of the fitted maximal effect
Sequence of Cytochrome P450 2C19 (Homo sapiens) (P33261 whole entry, looked up): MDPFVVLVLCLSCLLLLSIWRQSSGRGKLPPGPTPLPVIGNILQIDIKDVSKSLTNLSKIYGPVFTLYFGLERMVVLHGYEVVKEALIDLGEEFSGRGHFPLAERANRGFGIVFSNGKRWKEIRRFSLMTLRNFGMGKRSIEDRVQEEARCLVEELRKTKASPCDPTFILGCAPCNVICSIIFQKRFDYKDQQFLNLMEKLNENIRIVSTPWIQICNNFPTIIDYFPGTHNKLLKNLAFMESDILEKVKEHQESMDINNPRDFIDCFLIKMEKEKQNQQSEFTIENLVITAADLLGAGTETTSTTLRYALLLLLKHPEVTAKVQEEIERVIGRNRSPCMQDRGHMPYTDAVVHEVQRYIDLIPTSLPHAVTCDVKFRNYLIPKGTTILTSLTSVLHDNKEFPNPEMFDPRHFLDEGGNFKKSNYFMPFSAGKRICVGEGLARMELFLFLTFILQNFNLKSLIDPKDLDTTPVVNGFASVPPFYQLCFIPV
Procedure, shortened: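 First, compounds are pinned into enzyme-substrate mix and held 10 min at room temperature. Second, NADPH regeneration solution is added and plates incubate 1 h at 37C. Third, detection reagent is added and luminescence read after 20 min.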

[6] = molecular target: Cytochrome P450 2C9 (Homo sapiens) (UniProt P11712); experiment: Cytochrome P450 Family 2 Subfamily C Member 9 (CYP2C9) small molecule antagonists: luciferase reporter qHTS assay (AID 1671198); further: nearly all actives have a fitted effect of over 50% in size; further: potency means the concentration at half of the fitted maximal effect
Sequence of Cytochrome P450 2C9 (Homo sapiens) (P11712 whole entry, looked up): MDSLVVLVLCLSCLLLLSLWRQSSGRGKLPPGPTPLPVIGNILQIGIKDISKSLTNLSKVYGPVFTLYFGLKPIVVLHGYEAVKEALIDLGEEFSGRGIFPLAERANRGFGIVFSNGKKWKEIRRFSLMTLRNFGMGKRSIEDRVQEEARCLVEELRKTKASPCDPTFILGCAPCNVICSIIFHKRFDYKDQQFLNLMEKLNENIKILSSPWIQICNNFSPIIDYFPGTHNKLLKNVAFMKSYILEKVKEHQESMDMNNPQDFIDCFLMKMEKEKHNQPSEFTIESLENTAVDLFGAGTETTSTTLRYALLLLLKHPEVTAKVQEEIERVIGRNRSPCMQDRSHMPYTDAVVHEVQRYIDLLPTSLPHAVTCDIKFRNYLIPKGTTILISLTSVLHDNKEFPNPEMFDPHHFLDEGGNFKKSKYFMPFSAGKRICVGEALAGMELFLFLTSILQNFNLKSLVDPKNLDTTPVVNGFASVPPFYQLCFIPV
Procedure, shortened: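 P450-Glo proluciferin substrate with CYP2C9 enzyme; 10 min RT preincubation, then NADPH regeneration 1 h at 37C; luciferin detection reagent 20 min RT, luminescence in relative luminescence units.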

[7] = molecular target: Cytochrome P450 1A2 (Homo sapiens) (UniProt P05177); experiment: Cytochrome P450 Family 1 Subfamily A Member 2 (CYP1A2) small molecule antagonists: luciferase reporter qHTS assay (AID 1671199); further: nearly all actives have a fitted effect of over 50% in size; further: potency means the concentration at half of the fitted maximal effect
Sequence of Cytochrome P450 1A2 (Homo sapiens) (P05177 whole entry, looked up): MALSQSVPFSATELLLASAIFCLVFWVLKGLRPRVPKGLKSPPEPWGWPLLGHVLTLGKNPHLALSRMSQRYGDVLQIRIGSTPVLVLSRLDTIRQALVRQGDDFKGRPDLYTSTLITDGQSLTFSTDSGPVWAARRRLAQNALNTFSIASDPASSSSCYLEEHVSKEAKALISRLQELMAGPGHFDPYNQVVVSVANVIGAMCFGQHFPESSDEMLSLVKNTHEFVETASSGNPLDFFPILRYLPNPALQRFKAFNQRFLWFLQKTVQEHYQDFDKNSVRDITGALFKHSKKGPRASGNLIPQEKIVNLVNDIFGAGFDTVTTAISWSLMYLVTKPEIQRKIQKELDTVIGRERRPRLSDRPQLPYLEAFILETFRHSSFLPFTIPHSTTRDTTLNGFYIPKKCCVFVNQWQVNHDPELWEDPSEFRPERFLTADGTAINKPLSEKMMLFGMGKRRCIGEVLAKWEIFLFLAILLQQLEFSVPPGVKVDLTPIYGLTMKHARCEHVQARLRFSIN
Procedure, shortened: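 Steps: enzyme-substrate mix dispensed; test compounds and furafylline control pinned in; 10 min room temperature; NADPH regeneration solution added, 1 h; reaction stopped with luciferin detection reagent; luminescence read after 20 min.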

[8] = molecular target: Voltage-gated inwardly rectifying potassium channel KCNH2 (Homo sapiens) (UniProt Q12809); experiment: Human Ether-a-go-go-Related Gene (hERG) channel small molecule antagonists: fluorescence cell-based qHTS assay (AID 1671200)
Sequence of Voltage-gated inwardly rectifying potassium channel KCNH2 (Homo sapiens) (Q12809 whole entry, looked up): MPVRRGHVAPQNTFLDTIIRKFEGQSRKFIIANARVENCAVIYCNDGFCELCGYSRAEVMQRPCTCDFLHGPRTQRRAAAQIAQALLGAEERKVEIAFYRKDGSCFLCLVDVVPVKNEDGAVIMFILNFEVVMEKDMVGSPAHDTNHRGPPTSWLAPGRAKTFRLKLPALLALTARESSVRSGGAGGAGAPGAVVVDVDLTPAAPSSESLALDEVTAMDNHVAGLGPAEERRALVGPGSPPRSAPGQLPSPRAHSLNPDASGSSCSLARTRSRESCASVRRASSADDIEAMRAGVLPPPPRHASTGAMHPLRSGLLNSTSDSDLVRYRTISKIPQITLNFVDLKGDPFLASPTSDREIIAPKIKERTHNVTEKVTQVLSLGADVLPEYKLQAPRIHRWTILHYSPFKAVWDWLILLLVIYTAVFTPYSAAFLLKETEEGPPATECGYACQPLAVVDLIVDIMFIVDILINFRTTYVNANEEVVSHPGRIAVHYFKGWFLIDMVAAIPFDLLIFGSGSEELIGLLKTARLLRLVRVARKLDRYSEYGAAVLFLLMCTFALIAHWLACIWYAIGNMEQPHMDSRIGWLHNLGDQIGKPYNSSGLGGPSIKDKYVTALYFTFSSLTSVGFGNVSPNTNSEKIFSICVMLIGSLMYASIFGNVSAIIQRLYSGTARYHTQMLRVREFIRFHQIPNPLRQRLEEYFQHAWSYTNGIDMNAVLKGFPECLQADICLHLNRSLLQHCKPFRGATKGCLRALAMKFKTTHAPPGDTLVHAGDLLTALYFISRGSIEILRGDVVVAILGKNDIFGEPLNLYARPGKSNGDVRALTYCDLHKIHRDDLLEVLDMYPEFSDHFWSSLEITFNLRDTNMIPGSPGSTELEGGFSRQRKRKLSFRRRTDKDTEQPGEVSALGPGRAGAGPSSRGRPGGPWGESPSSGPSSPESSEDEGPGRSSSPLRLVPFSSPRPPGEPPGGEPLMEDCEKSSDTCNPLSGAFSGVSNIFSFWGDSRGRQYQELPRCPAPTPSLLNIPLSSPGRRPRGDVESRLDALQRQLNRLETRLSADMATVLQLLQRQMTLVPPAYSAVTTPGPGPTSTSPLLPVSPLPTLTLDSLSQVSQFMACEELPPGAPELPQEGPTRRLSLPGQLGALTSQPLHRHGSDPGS
Procedure, shortened: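 Thallium served as the potassium surrogate; its influx into dye-loaded U2OS cells carrying the channel was measured by fluorescence over 2 min.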

[9] = molecular target: Cytochrome P450 3A4 (Homo sapiens) (UniProt P08684); experiment: Cytochrome P450 Family 3 Subfamily A Member 4 (CYP3A4) small molecule antagonists: luciferase reporter qHTS assay (AID 1671201); further: nearly all actives have a fitted effect of over 50% in size; further: potency means the concentration at half of the fitted maximal effect
Sequence of Cytochrome P450 3A4 (Homo sapiens) (P08684 whole entry, looked up): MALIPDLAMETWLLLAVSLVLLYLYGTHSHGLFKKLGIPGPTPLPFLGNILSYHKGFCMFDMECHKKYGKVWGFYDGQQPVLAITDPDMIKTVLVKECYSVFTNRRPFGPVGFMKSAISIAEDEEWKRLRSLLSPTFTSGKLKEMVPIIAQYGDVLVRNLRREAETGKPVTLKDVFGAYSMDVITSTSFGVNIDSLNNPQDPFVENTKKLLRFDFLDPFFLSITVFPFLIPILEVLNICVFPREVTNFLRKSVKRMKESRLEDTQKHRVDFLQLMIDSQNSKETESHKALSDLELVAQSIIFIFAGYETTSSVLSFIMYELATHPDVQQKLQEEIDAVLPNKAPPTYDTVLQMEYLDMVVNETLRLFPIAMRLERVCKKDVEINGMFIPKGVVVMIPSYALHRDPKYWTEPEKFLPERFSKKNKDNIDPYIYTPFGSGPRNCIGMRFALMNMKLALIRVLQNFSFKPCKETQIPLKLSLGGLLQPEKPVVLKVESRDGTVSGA
Procedure, shortened: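 Relative luminescence units after 20 min with luciferin detection reagent served as read-out. Beforehand, CYP3A4 turned over a proluciferin substrate for 1 h at room temperature with NADPH regeneration, following 10 min compound preincubation.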

Measured: Potency

CC(C)(C)NCC(O)c1ccccc1Cl (centres undefined)
active: [4] 9.77 µM
inactive: [1] | [2] | [3] | [5] | [6] | [7] | [8] | [9]

c1ccc2c(c1)sc1ccccc12
39.9 µM (active) and inactive: [5]
inactive: [1] | [2] | [3] | [4] | [6] | [8] | [9]
active: [7] 3.17 µM and 2.57 µM

O=C(Cc1ccccc1)c1ccccc1
inactive: [1] | [2] | [3] | [6] | [8] | [9]
active: [4] 22.4 µM | [5] 11.2 µM | [7] 12.6 µM

FC(Cl)(Cl)C(F)(Cl)Cl
inactive: [1] | [2] | [3] | [4] | [5] | [6] | [8] | [9]

CC(C)(C)c1ccc(CCOc2ncnc3ccccc23)cc1
inactive: [1] | [2] | [3] | [5] | [6] | [7] | [8] | [9]
active: [4] 71 µM

O=S(=O)(c1ccccc1)c1ccccc1
inactive: [1] | [2] | [3] | [4] | [6] | [7] | [8] | [9]
active: [5] 63.3 µM

CC(C)(C)N(NC(=O)c1ccc(Cl)cc1)C(=O)c1ccccc1
active: [5] 4.45 µM | [6] 11.2 µM | [7] 39.7 µM | [9] 7.92 µM
inactive: [1] | [2] | [3] | [4] | [8]

C[C@]12CC[C@H]3[C@@H](CCC4=CC(=O)CC[C@@H]43)[C@@H]1CC[C@@H]2OC(=O)CCc1ccccc1
inactive: [1] | [2] | [3] | [4] | [5] | [7] | [9]
active: [6] 30.9 µM

CCC(C)Cl (centres undefined)
inactive: [1] | [2] | [3] | [4] | [5] | [6] | [8]

CNC(=O)Oc1cccc(N=CN(C)C)c1
active: [1] 20 µM | [2] 3.56 µM | [3] 63.3 µM | [4] 79.6 µM | [5] 79.6 µM | [6] 79.6 µM
inactive: [8] | [9]

C[C@H](N)[C@H](O)c1ccc(O)c(O)c1
inactive: [1] | [3] | [4] | [5] | [6] | [7] | [8] | [9]
active: [2] 0.776 µM

CN1CC[C@]23c4c5ccc(O)c4O[C@H]2[C@@H](O)C=C[C@H]3[C@H]1C5
inactive: [1]

OC[P+](CO)(CO)CO
inactive: [1] | [2] | [3] | [4] | [5] | [6] | [7] | [8] | [9]

CCOP(=S)(S)OCC
inactive: [1] | [3] | [4] | [8] | [9]
active: [2] 42.1 µM | [5] 33.4 µM | [6] 21.1 µM

CCCN(CCC)c1c([N+](=O)[O-])cc(C(C)C)cc1[N+](=O)[O-]
active: [5] 8.75 µM and 5.03 µM | [6] 27.7 µM and 31.7 µM | [7] 27.7 µM and 35.6 µM
inactive: [1] | [2] | [3] | [4] | [8]

C=CCOC(=O)C(C)(C)OC(=O)c1cc(-n2c(=O)cc(C(F)(F)F)n(C)c2=O)ccc1Cl
inactive: [1] | [2] | [3] | [8]
active: [4] 27.7 µM | [5] 49.3 µM | [6] 15.6 µM | [9] 0.553 µM

CC(C)(C)NCC(O)c1cc(Cl)c(N)c(C(F)(F)F)c1 (centres undefined)
active: [4] 15.5 µM
inactive: [1] | [2] | [3] | [5] | [6] | [7] | [8] | [9]

CCSCc1ccccc1OC(=O)NC
active: [1] 20 µM | [2] 22.4 µM | [7] 63.3 µM
inactive: [3] | [4] | [5] | [8] | [9]

CCOP(=O)(O)C(N)=O
inactive: [1] | [2] | [3] | [4] | [5] | [7] | [8] | [9]

CCCC[N+](CCCC)(CCCC)CCCC
active: [4] 0.0089 µM
inactive: [1] | [2] | [3] | [5] | [7] | [9]

CCOP(=O)(SC(C)CC)N1CCSC1=O (centres undefined)
active: [6] 63.3 µM | [7] 35.6 µM
inactive: [1] | [2] | [3] | [4] | [8]

CN1CC[C@]23c4c5ccc(O)c4O[C@H]2[C@@H](O)CC[C@H]3[C@H]1C5
active: [4] 44 µM
inactive: [1] | [2] | [3] | [5] | [7] | [8]
